# Test results from PubChem BioAssay.
# Active and inactive are the calls of the source.
# Columns and labels:
# [1] = tested on: Plasmodium falciparum Sir2 (PF13_0152, Sir2A); experiment: pfSir2 binders on small-molecule microarrays, primary screen, biochemical, small-molecule microarray, 635 nm fluorescence (AID 1098); details: small-molecule microarray binding, fluorescence 635 nm; higher = more signal;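 note: score merges spot fluorescence intensity with its signal-to-noise ratio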
# [2] = small-molecule microarray binders of probe aDKK1, primary screen, biochemical, biotinylated probe, 635/667 nm fluorescence (AID 1099); details: higher = more signal;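 note: score merges 667nm spot fluorescence with signal to noise across triplicate slides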
# [3] = small-molecule microarray binders of probe aCHRDL2, primary screen, biochemical, biotinylated probe, 635/667 nm fluorescence (AID 1100); details: higher = more signal
# [4] = splicing luciferase reporter signal modulators, primary screen, spliceosome inhibition project, cell-based, HEK293, splice +/- reporter (AID 1101); details: luminescence, 24 h, higher = more signal, called active from +8 up or from −8 down;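 note: HEK293 cells carrying a splicing-competent luciferase reporter gene; test concentration not given here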
# [5] = biological target: Fibroblast growth factor 10 (Homo sapiens) (UniProt O15520); experiment: FGF10 binders on small-molecule microarrays, primary screen, biochemical, small-molecule microarray, 635 nm fluorescence (AID 1102); details: FGF10 binding, fluorescence 635 nm, higher = more signal
# [6] = tested on: glycogen synthase kinase-3 (GSK3A per assay name; protocol says GSK3B); experiment: GSK3 binders on small-molecule microarrays, primary screen, biochemical, small-molecule microarray, 635 nm fluorescence, GSK3A (AID 1103); details: small-molecule microarray binding, fluorescence 635 nm; higher = more signal; note: the record names both GSK3A and GSK3B
# [7] = biological target: Epidermal growth factor receptor (Homo sapiens) (UniProt P00533); experiment: EGFR binders on small-molecule microarrays, primary screen, biochemical, small-molecule microarray, 635 nm fluorescence (AID 1104); details: EGFR binding, higher = more signal;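 note: score merges 667 nm emission intensity with spot signal to noise over triplicate slides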
# [8] = biological target: Follistatin-related protein 3 (Homo sapiens) (UniProt O95633); experiment: FSTL3 binders on small-molecule microarrays, primary screen, biochemical, small-molecule microarray, 635 nm fluorescence (AID 1105); details: FSTL3 binding, higher = more signal;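 note: score merges emission near 667 nm and signal to noise per printed spot across three slides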
# [9] = biological target: Dickkopf-related protein 1 (Homo sapiens) (UniProt O94907); experiment: DKK1 binders on small-molecule microarrays, primary screen, biochemical, small-molecule microarray, 635 nm fluorescence scan (AID 1106); details: DKK1 binding, higher = more signal;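 note: score merges emission near 667 nm with signal to noise over three replicate slides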
# [10] = tested on: Inhibin beta A chain (activin A); experiment: INHBA (activin A) binders on microarrays, primary screen, biochemical, small-molecule microarray, 635 nm fluorescence scan (AID 1107); details: small-molecule microarray binding, higher = more signal;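 note: mouse activin A protein probed at 4.33 µg/mL on printed slides; score merges bound-protein fluorescence near 667 nm with spot signal-to-noise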
# [11] = tested on: Human papillomavirus type 1a protein E7 (residues 44-93); experiment: HPV1a E7 fragment binders on microarrays, primary screen, biochemical, small-molecule microarray, residues 44-93, 635 nm fluorescence (AID 1108); details: small-molecule microarray binding, fluorescence 635 nm; higher = more signal;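 note: E7 fragment applied at 1 µg/mL in TBST for 1 h at 4 C; score combines spot fluorescence with its signal to noise ratio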
# [12] = modulators of HCV replicon luciferase signal, primary screen, HCV replication inhibitor project, Huh7 cells, luciferase reporter (AID 1109); details: 48 h, higher = more signal;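 note: huh7 hepatoma cells harbouring a luciferase neomycin HCV replicon reporter; luciferase luminescence as measure of HCV replicon replication; test concentration not given here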
# [13] = biological target: Left-right determination factor 2 (Homo sapiens) (UniProt O00292); experiment: LEFTY2 binders on small-molecule microarrays, primary screen, biochemical, small-molecule microarray, 635 nm fluorescence scan (AID 1110); details: LEFTY2 binding, higher = more signal
# [14] = biological target: Calmodulin-1 (Homo sapiens) (UniProt P0DP23); experiment: CALM1 binders on microarrays, EGTA buffer, profiling panel, biochemical, small-molecule microarray, Cy5-labelled CALM1 (AID 1111); details: Cy5-CALM1 binding fluorescence, higher = more signal;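 note: labelled calmodulin applied in Tris saline Tween buffer holding calcium plus EGTA and DTT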
# [15] = biological target: Calmodulin-1 (Homo sapiens) (UniProt P0DP23); experiment: calcium-bound CALM1 binders on microarrays, profiling panel, artefact control for SMM control-protein annotation, biochemical, small-molecule microarray, Cy5-labelled CALM1, plus calcium (AID 1112); details: Cy5-CALM1 binding fluorescence, higher = more signal;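 note: score merges spot fluorescence with signal to noise from triplicate slides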
# [16] = small-molecule microarray binders of probe aWnt5a, primary screen, biochemical, biotinylated probe, 635/667 nm fluorescence (AID 1113); details: higher = more signal;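 note: score merges 667 nm fluorescence intensity with signal-to-noise per printed feature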
# [17] = small-molecule microarray binders of probe aShh, primary screen, biochemical, biotinylated probe, 635/667 nm fluorescence (AID 1114); details: higher = more signal;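 note: probe is biotin-labelled aShh protein from a stem cell growth factor screen; measures binding of labelled protein to compounds printed on the slide; score merges feature fluorescence at 667 nm with signal-to-noise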
# [18] = small-molecule microarray binders of probe aNog, primary screen, biochemical, biotinylated probe, 635/667 nm fluorescence (AID 1115); details: higher = more signal;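 note: probe is biotinylated aNog protein used at 0.15 µg/mL for 1 h at 4 C; z-score combines 667 nm fluorescence of each spot with its signal to noise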
# [19] = biological target: Torsin-1A-interacting protein 1 (Homo sapiens) (UniProt Q5JTV8); experiment: LAP1 binders from COS7 cell lysate, primary screen, small-molecule microarray, 635/667 nm fluorescence (AID 1116); details: COS7-hLAP1 lysate binding, 635 nm fluorescence, higher = more signal
# [20] = biological target: Alpha-bungarotoxin (Bungarus multicinctus) (UniProt P60615); experiment: alpha-bungarotoxin binders on microarray, profiling panel, artefact control for SMM control protein annotation, biochemical, small-molecule microarray, Alexa647 label, 635/667 nm fluorescence (AID 1117); details: alpha-BTX-A647 binding fluorescence, higher = more signal
# Chain of Alpha-bungarotoxin (Bungarus multicinctus) (P60615 whole entry, looked up): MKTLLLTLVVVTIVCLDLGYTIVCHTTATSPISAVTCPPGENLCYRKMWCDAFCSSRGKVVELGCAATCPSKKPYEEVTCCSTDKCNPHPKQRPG
# Chain of Follistatin-related protein 3 (Homo sapiens) (O95633 whole entry, looked up): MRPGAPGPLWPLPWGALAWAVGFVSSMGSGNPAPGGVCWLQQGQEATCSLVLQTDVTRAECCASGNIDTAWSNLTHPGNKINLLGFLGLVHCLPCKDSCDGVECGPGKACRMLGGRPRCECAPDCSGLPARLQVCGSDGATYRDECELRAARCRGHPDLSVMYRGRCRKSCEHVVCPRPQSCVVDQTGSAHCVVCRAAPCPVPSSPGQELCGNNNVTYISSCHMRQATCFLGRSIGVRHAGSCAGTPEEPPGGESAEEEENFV
# Chain of Torsin-1A-interacting protein 1 (Homo sapiens) (Q5JTV8 whole entry, looked up): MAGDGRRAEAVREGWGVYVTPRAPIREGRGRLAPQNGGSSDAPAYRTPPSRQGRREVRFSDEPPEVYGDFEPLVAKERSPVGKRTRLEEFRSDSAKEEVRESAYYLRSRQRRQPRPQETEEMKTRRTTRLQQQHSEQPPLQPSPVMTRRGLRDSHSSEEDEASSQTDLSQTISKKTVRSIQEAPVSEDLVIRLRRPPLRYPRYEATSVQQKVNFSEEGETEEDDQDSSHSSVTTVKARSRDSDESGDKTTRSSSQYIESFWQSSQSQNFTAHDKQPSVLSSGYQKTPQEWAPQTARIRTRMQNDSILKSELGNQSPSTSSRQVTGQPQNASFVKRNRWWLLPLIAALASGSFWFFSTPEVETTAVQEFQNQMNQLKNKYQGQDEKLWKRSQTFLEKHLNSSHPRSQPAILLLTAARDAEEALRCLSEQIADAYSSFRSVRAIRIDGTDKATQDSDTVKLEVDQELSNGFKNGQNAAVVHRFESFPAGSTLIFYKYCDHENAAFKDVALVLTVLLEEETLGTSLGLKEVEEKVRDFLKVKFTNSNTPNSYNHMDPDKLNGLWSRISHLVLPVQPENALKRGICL
# Chain of Dickkopf-related protein 1 (Homo sapiens) (O94907 whole entry, looked up): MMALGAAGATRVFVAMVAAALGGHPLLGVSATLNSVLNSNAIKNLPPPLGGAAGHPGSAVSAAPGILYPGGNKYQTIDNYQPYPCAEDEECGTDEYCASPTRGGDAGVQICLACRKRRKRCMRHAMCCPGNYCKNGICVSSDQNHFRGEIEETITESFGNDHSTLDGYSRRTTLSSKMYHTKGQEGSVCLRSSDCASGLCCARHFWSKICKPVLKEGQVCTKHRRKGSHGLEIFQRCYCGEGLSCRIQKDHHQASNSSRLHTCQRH
# Chain of Fibroblast growth factor 10 (Homo sapiens) (O15520 whole entry, looked up): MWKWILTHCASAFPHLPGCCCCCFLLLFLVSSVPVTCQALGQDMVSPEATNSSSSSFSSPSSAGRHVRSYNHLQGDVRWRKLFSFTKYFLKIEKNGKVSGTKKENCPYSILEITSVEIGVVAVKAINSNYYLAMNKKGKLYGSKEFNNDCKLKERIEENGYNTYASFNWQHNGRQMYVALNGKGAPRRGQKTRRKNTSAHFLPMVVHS
# Chain of Epidermal growth factor receptor (Homo sapiens) (P00533 whole entry, looked up): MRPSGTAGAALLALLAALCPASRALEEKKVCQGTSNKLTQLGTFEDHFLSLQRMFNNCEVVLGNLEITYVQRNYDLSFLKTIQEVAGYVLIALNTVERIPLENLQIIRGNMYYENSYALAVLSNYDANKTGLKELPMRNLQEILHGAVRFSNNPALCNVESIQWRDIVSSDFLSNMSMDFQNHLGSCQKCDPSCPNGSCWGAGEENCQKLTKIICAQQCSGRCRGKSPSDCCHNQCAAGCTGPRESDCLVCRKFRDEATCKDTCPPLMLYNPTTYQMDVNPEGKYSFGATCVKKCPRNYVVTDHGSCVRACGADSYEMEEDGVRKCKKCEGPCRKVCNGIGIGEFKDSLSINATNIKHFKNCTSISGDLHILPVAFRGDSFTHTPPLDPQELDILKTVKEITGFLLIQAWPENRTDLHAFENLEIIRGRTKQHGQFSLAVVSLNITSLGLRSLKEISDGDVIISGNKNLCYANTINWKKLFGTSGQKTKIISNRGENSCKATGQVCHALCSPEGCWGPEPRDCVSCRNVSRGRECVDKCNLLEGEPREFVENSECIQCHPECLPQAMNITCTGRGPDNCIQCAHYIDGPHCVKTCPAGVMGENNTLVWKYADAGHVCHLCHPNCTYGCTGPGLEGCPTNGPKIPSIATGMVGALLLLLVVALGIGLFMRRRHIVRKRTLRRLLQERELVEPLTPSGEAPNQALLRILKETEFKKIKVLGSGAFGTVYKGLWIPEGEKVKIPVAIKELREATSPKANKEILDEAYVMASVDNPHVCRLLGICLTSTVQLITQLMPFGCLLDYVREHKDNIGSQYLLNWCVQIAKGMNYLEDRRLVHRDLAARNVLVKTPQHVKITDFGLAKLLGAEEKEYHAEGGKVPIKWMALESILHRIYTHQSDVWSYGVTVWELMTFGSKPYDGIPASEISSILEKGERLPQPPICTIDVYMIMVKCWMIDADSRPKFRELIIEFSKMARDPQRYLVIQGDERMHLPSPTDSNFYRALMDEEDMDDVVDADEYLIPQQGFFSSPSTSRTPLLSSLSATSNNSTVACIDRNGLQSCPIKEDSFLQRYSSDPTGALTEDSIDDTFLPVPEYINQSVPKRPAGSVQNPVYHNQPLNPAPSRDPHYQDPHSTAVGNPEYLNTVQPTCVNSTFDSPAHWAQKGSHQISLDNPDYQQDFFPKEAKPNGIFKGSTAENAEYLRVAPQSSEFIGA
# Chain of Left-right determination factor 2 (Homo sapiens) (O00292 whole entry, looked up): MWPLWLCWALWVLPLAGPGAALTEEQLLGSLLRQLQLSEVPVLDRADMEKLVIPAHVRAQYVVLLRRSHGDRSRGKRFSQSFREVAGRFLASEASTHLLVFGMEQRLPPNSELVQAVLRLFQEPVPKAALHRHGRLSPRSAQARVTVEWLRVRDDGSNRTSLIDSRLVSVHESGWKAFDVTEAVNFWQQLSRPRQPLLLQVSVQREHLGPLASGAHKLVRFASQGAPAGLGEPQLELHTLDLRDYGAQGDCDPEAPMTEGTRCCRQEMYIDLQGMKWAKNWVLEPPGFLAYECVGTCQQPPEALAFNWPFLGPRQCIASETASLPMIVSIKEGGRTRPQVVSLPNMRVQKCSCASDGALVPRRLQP
Structure (SMILES),composite z-score [1],composite z-score [2],composite z-score [3],z-score [4],composite z-score [5],composite z-score [6],composite z-score [7],composite z-score [8],composite z-score [9],composite z-score [10],composite z-score [11],z-score [12],composite z-score [13],composite z-score [14],composite z-score [15],composite z-score [16],composite z-score [17],composite z-score [18],composite z-score [19],composite z-score [20]
[N-]=[N+]=NCc1ccccc1C[C@@]1(C(=O)NCC(O)CO)N=C(c2ccc(OCCCO)cc2)O[C@@H]1c1ccccc1CN=[N+]=[N-] (stereo not given in full),1.71,-0.0331,0.884,0.135 (inactive),1.33,0.712,-0.747,-0.203,-0.643,0.688,1.06,-1.73,-0.88,2.11,0.876,0.0219,0.269,2.29,2.01,1.5
O=C1OCCC=C[C@H]2OC34C=CCN(c5ccc6ccccc6c5)C(=O)[C@H]3N(CCCCCO)C(=O)[C@@H]4C12 (stereo not given in full),1.8,0.0672,0.597,-0.606 (inactive),-0.408,-0.224,-0.162,-0.662,-0.731,0.218,0.444,-0.345,-1.05,-0.491,-0.0432,-0.147,-0.0011,0.438,1.92,-0.264
CC(C)N1C(=O)[C@@]2(c3ccc([N+](=O)[O-])cc3)CC(=O)N(CC34CC5CC(CC(C5)C3)C4)[C@@H]2c2ccc(CO)cc21,-0.732,-0.0981,0.226,0.477 (inactive),-0.51,-0.829,-1.81,-0.603,-0.734,0.0207,-1.28,-1.21,-1.36,-0.251,0.134,-0.316,-0.208,0.705,-0.742,-0.12
Cc1c(NC(=O)CC#N)c(=O)n(-c2ccccc2)n1C,0.345,-0.274,-0.47,0.933 (inactive),0.118,0.526,0.322,0.367,0.273,-0.256,0.371,-0.27,0.364,0.121,-0.235,-0.0944,0.253,-0.434,0.292,1.08
COC(=O)[C@@]1(Cc2ccc(OC)cc2)[C@H]2c3cc(C(=O)N4CCCC4)n(CCc4c[nH]c5cc(F)ccc45)c3C[C@H]2CN1C(=O)c1ccccc1,1.31,0.185,1.19,-0.332 (inactive),0.875,1.09,0.0022,0.988,-0.0303,0.831,0.991,-1.89,0.259,2.73,1.07,0.168,0.265,2.06,2.94,1.42
COc1ccc(C(=O)Nc2cccc(CN3C(=O)[C@]4(O[C@H](CC(=O)N5CCC[C@H]5CO)[C@@H]([Si](C)(C)c5ccc(OC)cc5)[C@@H]4C)c4ccccc43)c2)cc1,1.27,-0.202,-0.067,-0.0342 (inactive),0.703,1.12,0.317,0.737,0.65,-0.0762,1.23,-2.84,0.419,0.418,0.252,-0.0285,-0.0959,0.0733,1.06,0.954
O=C1[C@]2(CO)C=C(Br)[C@@H](C[C@@H]2c2ccccc2)[C@@]12CO2,0.628,0.0144,0.0065,0.359 (inactive),0.208,-0.626,-0.135,0.419,0.357,0.263,-0.728,-3.08,0.218,-0.567,-0.322,-0.0165,-0.221,-0.158,-0.563,-0.0487
O=C(O)[C@H]1C[C@H]2C(=O)NCC(=O)N2[C@H]1c1ccc(O)cc1,0.237,-0.248,-0.346,-0.821 (inactive),0.413,0.504,-0.213,0.845,0.681,0.23,-0.008,1.81,0.205,-0.559,-0.0282,-0.147,-0.214,-0.312,0.519,2.03
CCOC(=O)C1=C[C@@H](C(C)C)N(S(=O)(=O)c2ccc(C)cc2)[C@H]1c1ccc(C(C)C)cc1,1.65,-0.132,-0.229,0.449 (inactive),1.04,1.3,0.848,1.35,0.57,0.375,1.35,-2.16,0.524,1.33,-0.144,-0.0735,-0.138,-0.58,0.324,1.1
CC(C)C[C@@H]1NC(=O)[C@@H]2C[C@H](C(=O)NCCCCCC[N+](C)(C)C)[C@H](c3ccc(O)cc3)N2C1=O,1.38,0.026,0.0989,0.00513 (inactive),0.623,1.21,0.29,0.706,0.977,0.987,1.15,0.0338,0.424,0.669,-1.15,-0.208,0.246,-0.158,0.912,2
O=C1C=CC(=O)[C@@H]2CC(COc3ccccc3)=C3[C@@H](CCc4ccccc4)OB(O)C[C@@H]3[C@H]12,0.403,-0.339,-0.523,2.04 (inactive),0.545,0.34,0.515,0.887,1.07,0.72,0.23,-1.64,0.41,-0.413,-1.09,-0.0819,0.0121,-0.175,0.0342,0.361
O=C1OCCC/C=C\[C@H]2OC34C=CCN(Cn5nnc6ccccc65)C(=O)[C@H]3N(CCCCCO)C(=O)[C@@H]4C12 (stereo not given in full),0.957,-0.118,0.584,-0.586 (inactive),-1.08,-1.7,-0.97,-0.751,-1.45,0.702,-0.921,0.0311,-1.5,-0.709,-0.388,-0.175,-0.0035,-0.0894,-0.118,-0.697
